# High-throughput results as filed in PubChem.
# The entries come from a sample that favours hits as a whole.
# Pf apPOL inh: Pf-apPOL DNA polymerase inhibition. Recombinant Pf-apPOL, molecular beacon fluorescence, 1.5 h. inhibition, % at 10 µM. hit rate 0.25% among 210,000. AID 1794808
# mHTT-CaM PPI inh: disrupts binding of mutant huntingtin to calmodulin. P42858. AlphaScreen His-mHTT/GST-CaM binding, luminescence. inhibition, % at 15 µM. hit rate 3.6% among 190,000. AID 1671202;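 note: 0% = both proteins with DMSO and 100% = one protein alone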
# * = called active by the depositor; i = inactive; / = not tested or not shown. Cut-off read from the data, not from the text of the source: active = inhibition above about 50%; inactive = the rest.
SMILES,Pf apPOL inh,mHTT-CaM PPI inh
CCNC(=O)c1nc(-c2ccc(C)cc2)n2c1CCCCC2,-16.3,6.9
CCCC1=NN(c2ccccc2)C(=O)/C1=C\c1cc(Cl)c(O)c(OC)c1,-5.6,66.0*
CC(=O)Oc1ccc(C(=O)Nc2cc(Cl)ccc2OC(C)=O)cc1,-0.6,68.8*
COc1cccc(C=C2Oc3c(ccc4c3CN(Cc3ccncc3)CO4)C2=O)c1,-30.3,39.2
O=C(NCc1cccc(F)c1)C1CCn2c(nc3ccccc32)C1 (stereo not drawn),-3.7,3.6
COc1cc(O)c(C(CCN2CCCCC2)c2ccc(N(C)C)cc2)c(OC)c1 (stereo not drawn),-7.0,30.2
COc1cccc(CNC(=O)N2CCC3(CC2)Nc2ccccc2-n2cccc23)c1,-4.8,61.4*
COc1ccc(CNC(=O)CN(C)S(=O)(=O)c2ccc3[nH]c4c(c3c2)CCCC4)cc1,-2.4,31.7
CC(C)NCC(O)COc1ccc(C23CC4CC(CC(C4)C2)C3)cc1 (stereo not drawn),-4.8,100.3*
CC(C)(C)n1nc2c(c1NC(=O)c1cccs1)CS(=O)(=O)C2,-1.7,-13.2
COc1cccc(NC(=O)CN(c2ccc(Cl)c(Cl)c2)S(C)(=O)=O)c1,-4.5,4.3
CC[C@@H]1C(c2cccc(C)c2)=NN(c2ccc(Br)cc2)[C@H]1C(=O)N1CCOC1=O,2.2,65.8*
CCn1cc2c3c(cccc31)CN(C(=O)c1ccco1)CC2,-2.5,-7.6
COc1ccc2[nH]cc(CCN3CC(C(=O)Nc4ccc(Cl)cc4)CC3=O)c2c1 (stereo not drawn),-2.8,40.1
CC(=O)c1ccc(NC(=O)c2cc3ccccc3o2)cc1,-1.2,0.0
O=C(CCN1CCN(Cc2ccccc2)CC1)Nc1ccc2c(c1)OCO2,-5.6,6.6
CSc1sc(C)cc1C1C(C(=O)Nc2cccc(C)n2)=C(C)NC2=C1C(=O)CCC2 (stereo not drawn),-3.1,23.0
O=C(Cc1ccccc1)NC(c1ccccc1Cl)c1ccc2cccnc2c1O (stereo not drawn),1.9,100.0*
COc1cccc(-c2nc(C3CCN(C(=O)c4cccc(N(C)C)c4)CC3)no2)c1,3.0,52.7*
O=C(CCc1conc1-c1ccccc1)NCc1ccccc1,-0.4,-3.4
Cc1ccc2nc(-c3cc(N=Cc4cccc([N+](=O)[O-])c4)ccc3O)[nH]c2c1,4.1,55.0*
CCn1cc(C(=O)NCCc2ccc(Cl)cc2)c2c3ccccc3n(C)c2c1=O,-8.7,2.0
O=C1CCCC2=C1C(c1ccc(Cl)cc1)C1C(=O)c3ccccc3C1=N2 (stereo not drawn),11.0,66.0*
Nc1ccc2cc(Br)c3ccccc3c2c1,/,59.2*
C[n+]1ccc(/C=C/c2ccccc2F)c2ccccc21,-4.2,6.0
SMILES,Pf apPOL inh,mHTT-CaM PPI inh
N#Cc1c(N2CCOCC2)nsc1-c1ccccc1Cl,-7.7,/
CN(Cc1ccccc1)C(=O)c1ccc(Cl)cc1[N+](=O)[O-],7.1,3.8
O=C(Cc1ccccc1F)N1CCC(COc2ccccc2C(=O)N2CCOCC2)CC1,-11.6,4.9
Cc1ccc(S(=O)(=O)N2CCC(C(=O)Nc3ccc(Cl)cc3)CC2)cc1,-6.8,-2.5
Cc1ccc(C)n1-c1ccc2ncccc2c1,-0.6,66.9*
CC(=O)Nc1cccc(N2CC(C(=O)Nc3ccc(C)cc3C)CC2=O)c1 (stereo not drawn),-0.4,10.4
CCOc1cc(/C=C2/C(=O)ON=C2C)ccc1OCc1cccc(F)c1,1.7,93.0*
CCOc1ccc(CN2CCc3nc(Nc4ccc5c(c4)OCO5)ncc3C2)cc1OC,2.4,31.2
S=c1[nH]nc(C2CCCCC2)n1/N=C\C=C\c1ccco1,/,i
COc1cc2c(cc1OC)C(C1=NC(C)(C)Cc3ccccc31)=NC(C)(C)C2,-2.1,13.0
CC(=O)N1CCc2sc(C(=O)N3CCN(c4ccccc4F)CC3)cc2C1,1.9,33.1
COc1ccc(NS(=O)(=O)c2ccc3[nH]c4c(c3c2)CCCCC4)cc1,-2.1,57.0*
COc1ccc(C(=O)N2CCc3cn(C)c4cccc(c34)C2)c(OC)c1,-2.3,47.5
C(=NN=Cc1cccnc1)c1cccnc1,0.6,/
CCOc1ccc(C(=O)N2CCN=C2N2CCC(C)CC2)cc1,-5.9,3.6
O=C(c1ccc(SCc2cccnc2)c([N+](=O)[O-])c1)N1CCCC1,-6.6,4.0
CN1/C(=C\C(C[N+](=O)[O-])c2ccc3c(c2)OCO3)C(C)(C)c2ccccc21 (stereo not drawn),-16.6,83.0*
O=C1C=CC(=NS(=O)(=O)c2ccc(Cl)cc2)C=C1,-6.4,48.0
COc1ccc(NC(=O)c2c(F)cccc2F)c([N+](=O)[O-])c1,-3.9,-8.0
CCOc1ccc2c(c1)OC(=Cc1ccncc1)C2=O,1.6,5.7
NC(=O)c1ccc(Oc2cc(Cl)cc(Cl)c2)c([N+](=O)[O-])c1,-3.2,/
Cc1ccc(NC(=O)Nc2ccc3c(c2)CCN3S(C)(=O)=O)cc1,-11.0,30.3
COc1ccc(C(=O)Oc2cc(C)[nH]c(=O)c2[N+](=O)[O-])cc1,2.5,97.0*
COc1cccc(CCC(=O)N2CCN(c3cc(-c4cccnc4)[nH]n3)CC2)c1,1.6,2.2
COc1ccccc1-c1nc(C2CCN(C(=O)c3cccc(Cl)c3)CC2)no1,12.8,63.2*
SMILES,Pf apPOL inh,mHTT-CaM PPI inh
C=CCn1c(SCC(=O)c2ccc(F)cc2)nnc1-c1cccs1,-7.9,-0.5
CCOc1cc(C(=O)NN2CCOCC2)cc(OCC)c1OCC,10.7,-4.2
CCN(C(=O)CN1C(=O)c2ccccc2C1=O)c1ccccc1,-1.4,98.1*
COc1ccc(S(=O)(=O)CC(=O)Nc2nnc(-c3cc(C)oc3C)o2)cc1,7.4,56.7*
NC(=S)NN=Cc1cccc([N+](=O)[O-])c1,78.8*,0.3
CC(=O)N(C)CC(=O)N1N=C(c2ccc(F)cc2)CC1c1ccccc1 (stereo not drawn),6.8,21.0
CCOc1ccc(C(=O)Nc2ccc(Br)c(C)c2)cc1[N+](=O)[O-],-6.7,-1.1
O=c1cc(CN2CCN(c3ccccc3F)CC2)c2c(ccc3ccccc32)o1,1.7,-6.6
O=C(NCC1CCN(Cc2ccccc2F)CC1)Nc1ccccc1F,-2.3,5.5
COc1ccccc1NC(=O)c1cc2c(n1C)CCN(Cc1ccc(C)cc1)C2,-3.9,24.9
O=C(C1=CN(c2ccccc2)c2ccccc2S1(=O)=O)N1CCCCC1,-0.2,3.5
CC(C)CN1C(=O)C(CC(=O)NC2CC2)Sc2ncccc21 (stereo not drawn),-2.0,-2.4
COc1ccc(-n2nc3c(c2NC(=O)/C=C/c2ccco2)CSC3)cc1,-9.2,77.0*
C[C@H]1C(c2ccc(F)cc2)=NN(c2ccccc2)[C@@H]1CO,0.2,-85.1
CNC(=O)N1CCCC(c2cccc(C(=O)NCc3ccc(F)cc3)c2)C1 (stereo not drawn),0.6,-1.9
COc1ccc(NC(=O)CC(C)C)cc1N1CCCC1=O,-6.3,-10.1
Cc1nn(C2CCS(=O)(=O)C2)c(C)c1N1CCN(C(=O)c2cc3ccccc3[nH]2)CC1 (stereo not drawn),-19.2,54.0*
NS(=O)(=O)c1ccc(NC(NC(=O)c2ccc([N+](=O)[O-])cc2)C(Cl)(Cl)Cl)cc1 (stereo not drawn),-10.1,15.0
CC1=NN(c2cccc(Cl)c2)C(=O)/C1=C/c1ccc(F)cc1,7.4,8.0
COc1ccccc1NC(=O)c1c(NCc2cccnc2)sc2c1CCC2,-17.4,74.0*
COc1ccccc1CN1CCc2nc(Nc3ccc4c(c3)OCO4)ncc2C1,-0.5,51.0*
